HPGD inh: inhibitors of human 15-hydroxyprostaglandin dehydrogenase (HPGD) | purified HPGD, NADH fluorescence kinetic, PGE2 substrate | AID 894 | Potency, µM, for the others: at the highest dose activity change, negative = inhibition, most hits filed as inhibitors | 4.3% of 150,000 active | P15428; further: potency means the concentration at half of the fitted maximal effect
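20 nM HPGD preincubated 15 min at room temperature with compound in 50 mM Tris-HCl pH 8, 0.01% Tween 20. Started with 1 mM NAD+ and 30 uM prostaglandin E2; NADH fluorescence (360/450 nm) read 5 times over 30-s intervals, last minus first.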
ALDH1A1 block: blocks purified human ALDH1A1 activity; P00352; Purified ALDH1A1, NADH fluorescence, propionaldehyde substrate; Potency, µM (doses to about 75.3 µM), for the others: at the top dose activity, negative = inhibition, hits mostly inhibitors; 7.3% of 220,000 active;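 further: potency means the concentration at half of the fitted maximal effect; plate controls were no enzyme wells and a reference inhibitor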
Target sequence (P00352 whole entry, looked up): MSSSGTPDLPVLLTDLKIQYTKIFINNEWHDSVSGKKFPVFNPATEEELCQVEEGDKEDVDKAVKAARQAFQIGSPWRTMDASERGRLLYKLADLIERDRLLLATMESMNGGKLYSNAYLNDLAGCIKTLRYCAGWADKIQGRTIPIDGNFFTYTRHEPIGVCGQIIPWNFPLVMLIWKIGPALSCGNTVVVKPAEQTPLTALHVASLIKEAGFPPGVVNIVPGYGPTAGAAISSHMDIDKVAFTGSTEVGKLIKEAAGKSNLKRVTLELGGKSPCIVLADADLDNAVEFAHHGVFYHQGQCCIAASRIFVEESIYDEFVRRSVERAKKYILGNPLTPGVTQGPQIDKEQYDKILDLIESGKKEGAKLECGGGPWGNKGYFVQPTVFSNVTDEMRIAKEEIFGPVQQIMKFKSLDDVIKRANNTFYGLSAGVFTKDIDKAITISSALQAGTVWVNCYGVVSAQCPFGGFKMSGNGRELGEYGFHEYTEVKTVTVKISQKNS
JMJD2E inh: blocks human JMJD2E demethylase activity; B2RXH2; JMJD2E catalytic domain, FDH-coupled NADH fluorescence (FDH is formaldehyde dehydrogenase); Potency, µM (highest dose often 57.1 µM), without a hit: at the highest dose activity change, negative = inhibition, actives largely listed as inhibitors; 1.6% of 230,000 active;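 further: potency means the concentration at half of the fitted maximal effect; 0% = wells with enzyme and -100% = buffer wells without enzyme; nearly all actives have a fitted effect of over 50% in size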
PNC assembly inh: blocks assembly of the perinucleolar compartment; PC3M PTB-GFP, PNC prevalence imaging, 16 h; hits give low values; activity change (PNC), negative = inhibition, % at 10 µM; 3.1% of 140,000 active;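 active means readout at or below -70, meaning at least 70% loss of cells showing the perinucleolar compartment, a nuclear body marking cancer cells; inconclusive means readout between -30 and a set limit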;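 further: plate controls were DMSO wells for no effect and camptothecin positive control wells for full effect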
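Compounds are pinned in duplicate onto adhered PC3M cells stably expressing GFP-tagged PTB and incubated 16 h at 37 C. Cells are then fixed, nuclei stained with Hoechst, and PNC-positive cells counted.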
* marks the source's active call; other numbers are inactive results; ? = inconclusive; . = not tested or not shown; [ ] = remark or other dose. An excerpt weighted towards active compounds, which were near 11% of everything screened. Unless noted, the call rests on the fitted dose curve; in most records, active means well fitted inhibition curve with a large enough effect (not every such curve was filed as active); inconclusive means small, poorly fitted or top-dose-only effect, or another doubt; inactive means no such curve, though single readings can be large or run the other way. Unless noted, on the % scale 0 is the no-effect control and ±100 the full control effect.

SMILES | HPGD inh | ALDH1A1 block | JMJD2E inh | PNC assembly inh
Cc1ccc(C(=O)OCC(=O)Nc2ccccc2)cc1NC(=O)c1ccco1 | -7.3% | -3.5% | 1.7% | 19.4
Cc1cc(C)cc(NC(=S)Nc2ccc(Cl)c(Cl)c2)c1 | . | ? | 8.7% | .
Cc1ccc2cc(CN(Cc3nnnn3Cc3ccco3)CC3CCCO3)c(=O)[nH]c2c1C (stereo unspecified) | -24.9% | 1.78µM* | ? | ?
CCC(c1nnnn1CCc1ccccc1)N(Cc1ccco1)Cc1cc2c(C)ccc(C)c2[nH]c1=O (stereo unspecified) | -18.4% | 22.4µM* | ? | 10.6
O=C(Nc1ccccc1F)c1cc2nc(C(F)F)cc(C(F)F)n2n1 | ? | ? | ? | 93.1
O=c1/c(=C/c2ccccc2)sc2nnc(-c3cccs3)n12 | . | . | 6.4% | .
COc1ccc(OC)c2c1C(=O)c1ccccc1C2=O | -3.7% | 7.94µM* | ? | -27.1
Clc1cccc(COn2c(-c3ccc(Cl)cc3Cl)nc3ncccc32)c1 | 5.8% | 1.1% | 0.6% | -17.3
CCC(=O)Nc1ccc(Br)c(Cl)c1 | -18.6% | 10.7% | 2.1% | ?
C=CCn1c(O)c(C=Nc2ccccc2)sc1=S | . | ? | -8.6% | .
O=C(NC1CCCCC1)C(c1ccc2ncccc2c1)N(Cc1ccc2c(c1)OCO2)C(=O)c1cccs1 (stereo unspecified) | -14.1% | 5.01µM* | -4.2% | 2.6
O=c1c2ccccc2sn1-c1cc(S(=O)(=O)N2CCOCC2)ccc1N1CCOCC1 | 0.794µM* | 0.0562µM* | 8.91µM* | ?
O=C(NCCc1ccccc1)C1CCN(S(=O)(=O)N2CCCCCC2)CC1 | . | 7.08µM* | 7.2% | .
Fc1ccc(-c2c[nH]c(=S)n2Cc2ccccc2)cc1 | . | 0.355µM* | -16.6% | .
C=CCNC(=O)C(=O)N/N=C/c1ccco1 | -8.4% | 16.6% | -1.4% | -4.7
O=C(OCc1nc2ccccc2s1)[C@@H]1CCCN1S(=O)(=O)c1ccccc1F | -15.7% | 7.94µM* | 1.1% | ?
CSCCC(NC(=O)c1ccc(Cl)cc1)C(=O)OCC(=O)c1ccc[nH]1 (stereo unspecified) | -7.9% | -6.5% | -6.1% | -119.3*
O=S(=O)(Nc1nc2ccc(S(=O)(=O)N3CCCCC3)cc2s1)c1ccccc1 | 8.91µM* | 0.355µM* | 2.9% | 3.2
Cc1cc(-n2cnc(-c3cn[nH]c3C)n2)no1 | . | . | 8.9% | .
CCOC(=O)NC(CC(=O)O)c1ccc(OC)cc1 (stereo unspecified) | 2.5% | 10.3% | 4.2% | -100.0*
Cc1nn(C)c2nc(NNC(=O)Nc3cc(Cl)nc(Cl)c3)cc(C(C)C)c12 | -9.1% | 4.1% | . | .
O=C(c1ccc(COc2ccccc2[N+](=O)[O-])o1)N1CCCCCC1 | 25.1µM* | -15.0% | 2.3% | ?
S=C(c1ccc(-c2cc(Cl)ccc2Cl)o1)N1CCOCC1 | 28.2µM* | 22.4µM* | -2.4% | 59.7
O=C(CCC1CCCCC1)NCc1cccs1 | 10µM* | -7.4% | 1.4% | 2.4
CC(c1ccccc1)N1C(=O)c2ccc(C(=O)NCc3ccco3)cc2C1=O (stereo unspecified) | -3.7% | ? | -13.8% | 17.8
SMILES | HPGD inh | ALDH1A1 block | JMJD2E inh | PNC assembly inh
O=C(NC(=S)Nc1ccc2c(c1)OCCO2)c1cccc2ccccc12 | -19.1% | 12.6µM* | 0.5% | -7.8
O=C(COc1ccc(Cl)cc1Cl)Nn1c(=S)[nH]c2ncccc2c1=O | 28.2µM* | -12.5% | -0.4% | ?
O=C(c1ccco1)N1CCC2(CC1)CCN(c1ccncc1)CC2 | -7.9% | 7.08µM* | . | .
COc1ccc(CNC(=O)CCC(=O)N2CCN(S(=O)(=O)c3ccc(Cl)cc3)CC2)cc1 | . | ? | 8.1% | .
Cn1c(-c2ccccc2)c(O)c(=O)c2ccccc21 | . | -6.3%[13.5 µM] | . | .
Cc1ccccc1NC(=O)CN1C(=O)C2C3CC(C(Br)C3Br)C2C1=O (stereo unspecified) | 14.1µM* | 10µM* | -5.2% | -16.7
COc1cc(NC(=O)c2ccccc2)c(OC)cc1NC(=O)CN1CCN(c2ccccn2)CC1 | -19.9% | 15.8µM* | -24.7% | -11.7
Cn1c(SCC(=O)N2CCN(S(=O)(=O)c3ccccc3)CC2)nc2ccccc21 | -3.6% | -2.8% | -0.8% | 19.9
O=c1ncccn1[C@@H]1O[C@H](CO)C(O)[C@@H]1O (stereo partly specified) | -25.6% | -7.8% | . | .
COC(=O)c1cc(C(=O)OC)cc(-n2c(C)cc(C=O)c2C)c1 | . | ? | -8.9% | .
